Assays:
[1] = molecular target: Sphingosine kinase 1 (Homo sapiens) (UniProt Q9NYA1); details: at 1 µM;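 note: mean SPHK1 inhibition value reported from the GSK PKIS kinase panel screen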
[2] = molecular target: T1, Sphingosine kinase 2 (Homo sapiens) (UniProt Q9NRA0); details: at 0.1 µM
T1 sequence (whole entry): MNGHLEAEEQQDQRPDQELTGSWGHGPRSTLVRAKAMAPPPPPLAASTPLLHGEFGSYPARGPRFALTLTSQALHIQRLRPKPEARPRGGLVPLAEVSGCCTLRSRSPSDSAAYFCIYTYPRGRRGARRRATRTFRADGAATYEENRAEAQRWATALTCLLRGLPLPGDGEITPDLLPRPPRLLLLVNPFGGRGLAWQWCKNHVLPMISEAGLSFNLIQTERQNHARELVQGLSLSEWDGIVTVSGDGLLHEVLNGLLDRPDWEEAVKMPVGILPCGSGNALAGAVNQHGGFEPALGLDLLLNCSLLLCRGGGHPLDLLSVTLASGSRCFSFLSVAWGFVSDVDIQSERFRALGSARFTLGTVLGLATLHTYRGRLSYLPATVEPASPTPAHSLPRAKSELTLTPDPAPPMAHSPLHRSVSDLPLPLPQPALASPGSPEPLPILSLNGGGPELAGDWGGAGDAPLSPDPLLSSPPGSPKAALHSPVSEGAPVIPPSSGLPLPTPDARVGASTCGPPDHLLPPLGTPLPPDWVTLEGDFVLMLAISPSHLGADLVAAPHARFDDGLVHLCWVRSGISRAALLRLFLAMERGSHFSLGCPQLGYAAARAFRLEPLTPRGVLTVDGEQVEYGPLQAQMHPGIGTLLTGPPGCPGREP

[3] = molecular target: T1, Sphingosine kinase 2 (Homo sapiens); details: at 1 µM
[4] = molecular target: Casein kinase II subunit alpha (Homo sapiens) (UniProt P68400); details: at 0.1 µM
Chain of Casein kinase II subunit alpha (Homo sapiens) (P68400 whole entry, looked up): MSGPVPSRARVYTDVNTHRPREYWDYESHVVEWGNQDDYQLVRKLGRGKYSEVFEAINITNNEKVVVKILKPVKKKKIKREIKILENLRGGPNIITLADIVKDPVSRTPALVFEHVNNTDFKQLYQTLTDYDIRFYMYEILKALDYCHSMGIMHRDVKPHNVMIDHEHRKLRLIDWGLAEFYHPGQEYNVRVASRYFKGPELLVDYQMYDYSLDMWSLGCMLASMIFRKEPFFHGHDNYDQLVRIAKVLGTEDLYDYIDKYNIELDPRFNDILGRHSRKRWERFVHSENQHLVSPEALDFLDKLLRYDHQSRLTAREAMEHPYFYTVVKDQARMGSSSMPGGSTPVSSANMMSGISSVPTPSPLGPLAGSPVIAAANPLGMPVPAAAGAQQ

[5] = molecular target: Casein kinase II subunit alpha (Homo sapiens) (UniProt P68400); details: at 1 µM
[6] = molecular target: T2, Inhibitor of nuclear factor kappa-B kinase subunit alpha (Homo sapiens) (UniProt O15111); details: at 0.1 µM
T2 sequence (whole entry): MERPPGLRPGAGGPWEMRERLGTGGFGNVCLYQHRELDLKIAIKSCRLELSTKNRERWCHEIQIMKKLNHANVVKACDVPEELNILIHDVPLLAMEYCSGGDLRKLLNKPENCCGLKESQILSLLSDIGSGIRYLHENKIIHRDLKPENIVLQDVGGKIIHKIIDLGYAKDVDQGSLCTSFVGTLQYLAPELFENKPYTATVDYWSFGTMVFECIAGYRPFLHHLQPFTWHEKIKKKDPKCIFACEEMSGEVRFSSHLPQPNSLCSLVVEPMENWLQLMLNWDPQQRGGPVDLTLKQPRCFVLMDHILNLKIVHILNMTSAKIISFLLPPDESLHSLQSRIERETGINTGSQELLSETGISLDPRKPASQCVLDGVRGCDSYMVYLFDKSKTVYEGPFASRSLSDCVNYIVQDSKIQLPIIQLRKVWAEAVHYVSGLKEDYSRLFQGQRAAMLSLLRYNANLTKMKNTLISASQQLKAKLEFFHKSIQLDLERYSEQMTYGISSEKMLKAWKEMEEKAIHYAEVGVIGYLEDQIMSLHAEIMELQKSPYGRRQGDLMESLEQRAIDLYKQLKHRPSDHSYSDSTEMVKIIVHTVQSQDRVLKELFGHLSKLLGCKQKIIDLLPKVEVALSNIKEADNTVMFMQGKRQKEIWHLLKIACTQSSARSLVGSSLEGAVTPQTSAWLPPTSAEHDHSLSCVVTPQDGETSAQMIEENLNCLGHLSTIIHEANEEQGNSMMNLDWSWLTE

[7] = molecular target: T2, Inhibitor of nuclear factor kappa-B kinase subunit alpha (Homo sapiens); details: at 1 µM
[8] = molecular target: T3, Inhibitor of nuclear factor kappa-B kinase subunit beta (Homo sapiens) (UniProt O14920); details: at 0.1 µM
T3 sequence (whole entry): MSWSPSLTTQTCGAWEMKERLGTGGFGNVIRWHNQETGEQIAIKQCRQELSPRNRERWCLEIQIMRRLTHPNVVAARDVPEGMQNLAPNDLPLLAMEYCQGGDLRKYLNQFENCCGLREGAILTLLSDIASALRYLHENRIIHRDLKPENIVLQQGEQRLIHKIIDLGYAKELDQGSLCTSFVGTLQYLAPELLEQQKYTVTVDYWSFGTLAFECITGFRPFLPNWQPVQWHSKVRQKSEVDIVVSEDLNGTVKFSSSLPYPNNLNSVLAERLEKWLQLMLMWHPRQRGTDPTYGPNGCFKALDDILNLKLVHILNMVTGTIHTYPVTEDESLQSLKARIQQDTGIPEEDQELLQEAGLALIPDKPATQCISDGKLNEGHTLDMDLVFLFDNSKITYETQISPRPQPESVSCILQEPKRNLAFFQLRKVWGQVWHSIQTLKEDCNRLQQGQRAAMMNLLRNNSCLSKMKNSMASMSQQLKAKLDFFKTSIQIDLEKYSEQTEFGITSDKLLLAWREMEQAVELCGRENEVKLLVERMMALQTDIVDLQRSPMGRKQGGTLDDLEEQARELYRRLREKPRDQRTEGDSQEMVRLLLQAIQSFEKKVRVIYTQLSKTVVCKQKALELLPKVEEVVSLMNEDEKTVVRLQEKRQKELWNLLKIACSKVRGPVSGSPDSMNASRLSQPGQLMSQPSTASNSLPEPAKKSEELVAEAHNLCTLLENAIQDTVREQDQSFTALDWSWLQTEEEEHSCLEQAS

[9] = molecular target: T3, Inhibitor of nuclear factor kappa-B kinase subunit beta (Homo sapiens); details: at 1 µM
[10] = molecular target: T4, Inhibitor of nuclear factor kappa-B kinase subunit epsilon (Homo sapiens) (UniProt Q14164); details: at 0.1 µM
T4 sequence (whole entry): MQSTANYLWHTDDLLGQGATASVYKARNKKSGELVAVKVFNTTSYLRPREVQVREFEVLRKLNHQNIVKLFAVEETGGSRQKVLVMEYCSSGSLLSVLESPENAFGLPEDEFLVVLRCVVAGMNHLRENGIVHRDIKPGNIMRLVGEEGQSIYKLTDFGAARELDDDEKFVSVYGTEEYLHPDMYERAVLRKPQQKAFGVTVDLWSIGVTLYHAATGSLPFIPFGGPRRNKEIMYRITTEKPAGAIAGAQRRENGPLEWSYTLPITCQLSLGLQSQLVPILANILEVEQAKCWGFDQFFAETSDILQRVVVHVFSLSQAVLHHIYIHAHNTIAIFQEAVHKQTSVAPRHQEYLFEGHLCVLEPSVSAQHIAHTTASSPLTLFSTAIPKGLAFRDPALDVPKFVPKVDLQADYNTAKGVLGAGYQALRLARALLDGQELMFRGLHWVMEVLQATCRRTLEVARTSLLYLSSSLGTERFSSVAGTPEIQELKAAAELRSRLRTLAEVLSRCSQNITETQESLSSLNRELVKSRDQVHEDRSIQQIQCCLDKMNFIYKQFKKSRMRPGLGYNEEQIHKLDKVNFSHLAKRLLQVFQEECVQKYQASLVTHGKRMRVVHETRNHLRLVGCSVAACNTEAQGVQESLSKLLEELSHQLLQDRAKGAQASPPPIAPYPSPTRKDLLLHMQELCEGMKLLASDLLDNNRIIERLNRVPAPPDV

[11] = molecular target: T4, Inhibitor of nuclear factor kappa-B kinase subunit epsilon (Homo sapiens); details: at 1 µM
[12] = molecular target: T5, Serine/threonine-protein kinase Nek1 (Homo sapiens) (UniProt Q96PY6); details: at 0.1 µM
T5 sequence (whole entry): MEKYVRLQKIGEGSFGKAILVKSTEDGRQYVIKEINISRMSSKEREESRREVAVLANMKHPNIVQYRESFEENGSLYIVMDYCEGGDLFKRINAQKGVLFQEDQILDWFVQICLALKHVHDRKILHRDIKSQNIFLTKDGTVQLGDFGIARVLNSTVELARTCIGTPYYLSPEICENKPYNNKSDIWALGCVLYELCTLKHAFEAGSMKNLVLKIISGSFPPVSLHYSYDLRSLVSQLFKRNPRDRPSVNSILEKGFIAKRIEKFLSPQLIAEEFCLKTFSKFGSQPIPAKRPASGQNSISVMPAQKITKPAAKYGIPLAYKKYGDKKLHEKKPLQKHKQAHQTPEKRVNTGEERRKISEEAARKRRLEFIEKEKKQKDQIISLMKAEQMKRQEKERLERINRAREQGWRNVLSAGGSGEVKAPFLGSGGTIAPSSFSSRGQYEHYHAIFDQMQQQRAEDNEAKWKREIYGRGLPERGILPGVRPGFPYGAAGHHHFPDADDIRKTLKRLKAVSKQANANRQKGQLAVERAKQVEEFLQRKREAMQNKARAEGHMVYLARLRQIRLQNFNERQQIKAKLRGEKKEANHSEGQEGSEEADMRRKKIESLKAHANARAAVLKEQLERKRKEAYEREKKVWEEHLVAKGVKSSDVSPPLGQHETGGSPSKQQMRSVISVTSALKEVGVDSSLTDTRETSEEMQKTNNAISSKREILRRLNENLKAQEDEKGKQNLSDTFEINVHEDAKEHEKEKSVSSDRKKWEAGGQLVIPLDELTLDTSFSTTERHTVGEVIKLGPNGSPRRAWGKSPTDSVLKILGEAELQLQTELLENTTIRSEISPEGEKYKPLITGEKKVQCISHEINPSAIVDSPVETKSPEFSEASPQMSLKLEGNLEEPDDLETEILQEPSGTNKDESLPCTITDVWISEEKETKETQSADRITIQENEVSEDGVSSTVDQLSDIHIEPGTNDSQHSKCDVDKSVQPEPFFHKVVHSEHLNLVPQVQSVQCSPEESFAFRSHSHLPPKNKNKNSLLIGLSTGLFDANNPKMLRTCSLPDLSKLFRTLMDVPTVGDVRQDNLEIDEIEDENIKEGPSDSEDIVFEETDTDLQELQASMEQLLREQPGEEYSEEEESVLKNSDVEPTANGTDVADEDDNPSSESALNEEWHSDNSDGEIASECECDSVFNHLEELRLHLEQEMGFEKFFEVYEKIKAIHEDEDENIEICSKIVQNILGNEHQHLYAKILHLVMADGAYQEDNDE

[13] = molecular target: T5, Serine/threonine-protein kinase Nek1 (Homo sapiens); details: at 1 µM
[14] = molecular target: T6, Serine/threonine-protein kinase Nek2 (Homo sapiens) (UniProt P51955); details: at 0.1 µM
T6 sequence (whole entry): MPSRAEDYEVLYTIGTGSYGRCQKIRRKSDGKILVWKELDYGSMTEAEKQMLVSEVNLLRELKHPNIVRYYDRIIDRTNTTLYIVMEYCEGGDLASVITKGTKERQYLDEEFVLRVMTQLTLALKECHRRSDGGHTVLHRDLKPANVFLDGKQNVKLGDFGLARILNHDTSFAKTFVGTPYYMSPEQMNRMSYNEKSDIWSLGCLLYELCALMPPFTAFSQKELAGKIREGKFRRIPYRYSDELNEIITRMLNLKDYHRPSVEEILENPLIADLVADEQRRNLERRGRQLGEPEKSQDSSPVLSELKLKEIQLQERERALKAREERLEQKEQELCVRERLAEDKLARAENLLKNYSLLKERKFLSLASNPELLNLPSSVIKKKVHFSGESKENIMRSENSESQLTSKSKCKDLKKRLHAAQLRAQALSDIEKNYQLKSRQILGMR

[15] = molecular target: T6, Serine/threonine-protein kinase Nek2 (Homo sapiens); details: at 1 µM
[16] = molecular target: Serine/threonine-protein kinase Nek6 (Homo sapiens) (UniProt Q9HC98); details: at 0.1 µM
Chain of Serine/threonine-protein kinase Nek6 (Homo sapiens) (Q9HC98 whole entry): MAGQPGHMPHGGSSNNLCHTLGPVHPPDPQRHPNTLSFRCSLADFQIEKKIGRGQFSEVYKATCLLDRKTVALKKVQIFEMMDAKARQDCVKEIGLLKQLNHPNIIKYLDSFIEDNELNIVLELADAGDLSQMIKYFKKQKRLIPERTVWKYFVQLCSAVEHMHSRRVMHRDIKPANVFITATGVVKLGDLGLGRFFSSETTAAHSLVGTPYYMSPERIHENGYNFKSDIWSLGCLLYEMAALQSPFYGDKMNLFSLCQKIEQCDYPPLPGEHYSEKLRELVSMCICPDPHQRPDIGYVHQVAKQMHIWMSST

[17] = molecular target: Serine/threonine-protein kinase Nek6 (Homo sapiens) (UniProt Q9HC98); details: at 1 µM
[18] = molecular target: Serine/threonine-protein kinase Nek7 (Homo sapiens) (UniProt Q8TDX7); details: at 0.1 µM
Chain of Serine/threonine-protein kinase Nek7 (Homo sapiens) (Q8TDX7 whole entry, looked up): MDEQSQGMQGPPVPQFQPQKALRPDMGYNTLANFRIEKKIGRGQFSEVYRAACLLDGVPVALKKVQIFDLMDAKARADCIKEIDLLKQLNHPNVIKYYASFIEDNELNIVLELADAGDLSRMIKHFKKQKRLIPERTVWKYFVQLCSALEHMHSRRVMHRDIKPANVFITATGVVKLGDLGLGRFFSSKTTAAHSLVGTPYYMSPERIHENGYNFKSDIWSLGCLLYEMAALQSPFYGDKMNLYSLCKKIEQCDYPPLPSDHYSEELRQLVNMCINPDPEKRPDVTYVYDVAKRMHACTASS

[19] = molecular target: Serine/threonine-protein kinase Nek7 (Homo sapiens) (UniProt Q8TDX7); details: at 1 µM
[20] = molecular target: T7, Serine/threonine-protein kinase Nek9 (Homo sapiens) (UniProt Q8TD19); details: at 0.1 µM;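 note: reported value is the mean percent inhibition of NEK9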
T7 sequence (whole entry): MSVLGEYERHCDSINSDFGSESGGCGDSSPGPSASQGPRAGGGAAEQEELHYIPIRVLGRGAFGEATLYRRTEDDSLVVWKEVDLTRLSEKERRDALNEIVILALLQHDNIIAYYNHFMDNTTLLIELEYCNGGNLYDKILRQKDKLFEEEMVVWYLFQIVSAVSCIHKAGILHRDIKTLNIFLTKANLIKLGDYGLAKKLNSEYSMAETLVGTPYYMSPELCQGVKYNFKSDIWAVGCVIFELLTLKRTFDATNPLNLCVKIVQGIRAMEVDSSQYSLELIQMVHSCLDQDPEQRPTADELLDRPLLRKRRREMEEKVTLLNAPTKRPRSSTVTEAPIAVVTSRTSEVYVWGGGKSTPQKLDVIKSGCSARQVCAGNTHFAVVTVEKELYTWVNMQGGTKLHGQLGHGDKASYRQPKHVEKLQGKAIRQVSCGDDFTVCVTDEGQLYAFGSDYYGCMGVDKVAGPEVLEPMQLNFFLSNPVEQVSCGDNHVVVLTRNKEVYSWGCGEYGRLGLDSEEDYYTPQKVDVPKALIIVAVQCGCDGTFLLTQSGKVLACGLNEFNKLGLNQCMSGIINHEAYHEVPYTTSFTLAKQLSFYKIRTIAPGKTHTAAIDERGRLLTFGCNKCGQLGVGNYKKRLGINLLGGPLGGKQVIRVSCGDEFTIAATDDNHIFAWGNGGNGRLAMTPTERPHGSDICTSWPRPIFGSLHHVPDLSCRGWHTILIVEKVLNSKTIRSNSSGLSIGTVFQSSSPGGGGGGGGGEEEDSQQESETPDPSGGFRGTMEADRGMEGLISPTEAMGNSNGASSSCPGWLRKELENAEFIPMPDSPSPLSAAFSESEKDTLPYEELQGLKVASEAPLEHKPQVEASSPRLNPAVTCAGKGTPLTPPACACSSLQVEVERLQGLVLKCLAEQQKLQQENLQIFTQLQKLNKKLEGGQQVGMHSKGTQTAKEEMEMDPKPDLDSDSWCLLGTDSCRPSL

Chain of Sphingosine kinase 1 (Homo sapiens) (Q9NYA1 whole entry): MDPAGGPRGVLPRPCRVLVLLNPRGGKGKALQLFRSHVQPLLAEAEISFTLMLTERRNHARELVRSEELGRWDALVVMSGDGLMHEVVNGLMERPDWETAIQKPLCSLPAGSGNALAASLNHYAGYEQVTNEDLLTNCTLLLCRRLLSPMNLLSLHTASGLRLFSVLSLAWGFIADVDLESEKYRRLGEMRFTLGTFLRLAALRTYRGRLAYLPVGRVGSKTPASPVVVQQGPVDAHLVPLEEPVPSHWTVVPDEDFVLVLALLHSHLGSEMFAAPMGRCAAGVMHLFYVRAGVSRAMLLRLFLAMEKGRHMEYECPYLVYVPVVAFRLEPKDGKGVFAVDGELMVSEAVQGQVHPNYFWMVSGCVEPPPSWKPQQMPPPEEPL

Row | SMILES | inhibition [1] [%] | inhibition [2] [%] | inhibition [3] [%] | inhibition [4] [%] | inhibition [5] [%] | inhibition [6] [%] | inhibition [7] [%] | inhibition [8] [%] | inhibition [9] [%] | inhibition [10] [%] | inhibition [11] [%] | inhibition [12] [%] | inhibition [13] [%] | inhibition [14] [%] | inhibition [15] [%] | inhibition [16] [%] | inhibition [17] [%] | inhibition [18] [%] | inhibition [19] [%] | inhibition [20] [%]
1 | Cc1ccc(C(=O)NC(C)C)cc1-c1ccc(C(=O)NCC2CC2)cc1 | -2.98 | -1.05 | 1.77 | 7.28 | 0.22 | 2.97 | -1.81 | -0.39 | -1.83 | -5.06 | -4.16 | -1.29 | -1.39 | -3.14 | -3.6 | -3.09 | -3.72 | -6.3 | -4.59 | 3.16
2 | O=C(NCC1CC1)c1ccc(-c2cccc(C(=O)NC3CC3)c2)cc1 | -3.07 | 0.02 | 1.28 | 0.31 | -2.23 | 4.96 | 0.42 | 1.17 | 0.13 | 3.8 |  | 1.66 | 2.92 | 1.96 | 1.96 | 1.75 | 1.92 | 3.35 | 3.21 | 9.43

Source: ChEMBL document CHEMBL1961873, “Compounds: GSK PKIS; Assays: Nanosyn kinase panel” (2012)
